The test system of assay [1] is Epidermal growth factor receptor (Homo sapiens), P00533 [T790M]. The note with it: at 1 µM.
For assay [2], the system named is Epidermal growth factor receptor (Homo sapiens), P00533 [L858R,T790M]. Conditions: at 0.1 µM.
Assay [3] has the same test system. The note with it: at 1 µM.
The target of assay [4] is Ephrin type-A receptor 2 (Homo sapiens) (UniProt P29317). The note with it: at 0.1 µM.
For assay [5] the target is unchanged. The note with it: at 1 µM.
Assay [6] addresses T1, Ephrin type-A receptor 3 (Homo sapiens) (UniProt P29320).
T1 sequence (whole entry): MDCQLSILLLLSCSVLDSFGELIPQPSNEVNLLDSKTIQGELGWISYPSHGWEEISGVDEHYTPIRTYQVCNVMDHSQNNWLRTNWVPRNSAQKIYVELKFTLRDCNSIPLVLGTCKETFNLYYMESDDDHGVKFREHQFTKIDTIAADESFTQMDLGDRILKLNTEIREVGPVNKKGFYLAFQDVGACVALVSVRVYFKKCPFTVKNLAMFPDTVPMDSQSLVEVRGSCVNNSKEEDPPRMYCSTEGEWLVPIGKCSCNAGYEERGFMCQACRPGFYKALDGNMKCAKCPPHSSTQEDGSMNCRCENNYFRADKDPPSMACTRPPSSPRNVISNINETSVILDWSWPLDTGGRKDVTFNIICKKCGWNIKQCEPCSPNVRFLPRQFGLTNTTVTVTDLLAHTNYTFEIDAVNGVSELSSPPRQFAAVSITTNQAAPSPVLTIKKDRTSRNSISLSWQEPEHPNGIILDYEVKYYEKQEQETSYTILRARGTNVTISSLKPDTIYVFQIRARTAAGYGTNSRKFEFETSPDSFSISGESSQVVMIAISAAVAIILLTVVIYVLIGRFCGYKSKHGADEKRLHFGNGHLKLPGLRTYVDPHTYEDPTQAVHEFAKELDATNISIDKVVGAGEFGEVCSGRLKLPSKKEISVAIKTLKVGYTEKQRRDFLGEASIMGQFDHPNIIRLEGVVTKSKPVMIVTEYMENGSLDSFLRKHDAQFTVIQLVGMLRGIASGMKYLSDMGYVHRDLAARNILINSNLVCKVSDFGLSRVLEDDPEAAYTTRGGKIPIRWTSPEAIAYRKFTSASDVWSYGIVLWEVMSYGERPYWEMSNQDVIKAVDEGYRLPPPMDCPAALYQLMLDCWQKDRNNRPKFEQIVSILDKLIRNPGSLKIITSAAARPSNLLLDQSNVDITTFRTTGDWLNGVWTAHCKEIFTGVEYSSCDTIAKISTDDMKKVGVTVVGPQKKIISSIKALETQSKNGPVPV
Conditions: at 0.1 µM.

Assay [7] deals with T1, Ephrin type-A receptor 3 (Homo sapiens). Conditions: at 1 µM.
Assay [8] concerns the target Ephrin type-A receptor 4 (Homo sapiens) (UniProt P54764). The note with it: at 0.1 µM.
The target is the same in assay [9]. Conditions: at 1 µM.
In assay [10] the target is T2, Ephrin type-B receptor 2 (Homo sapiens) (UniProt P29323).
T2 sequence (whole entry): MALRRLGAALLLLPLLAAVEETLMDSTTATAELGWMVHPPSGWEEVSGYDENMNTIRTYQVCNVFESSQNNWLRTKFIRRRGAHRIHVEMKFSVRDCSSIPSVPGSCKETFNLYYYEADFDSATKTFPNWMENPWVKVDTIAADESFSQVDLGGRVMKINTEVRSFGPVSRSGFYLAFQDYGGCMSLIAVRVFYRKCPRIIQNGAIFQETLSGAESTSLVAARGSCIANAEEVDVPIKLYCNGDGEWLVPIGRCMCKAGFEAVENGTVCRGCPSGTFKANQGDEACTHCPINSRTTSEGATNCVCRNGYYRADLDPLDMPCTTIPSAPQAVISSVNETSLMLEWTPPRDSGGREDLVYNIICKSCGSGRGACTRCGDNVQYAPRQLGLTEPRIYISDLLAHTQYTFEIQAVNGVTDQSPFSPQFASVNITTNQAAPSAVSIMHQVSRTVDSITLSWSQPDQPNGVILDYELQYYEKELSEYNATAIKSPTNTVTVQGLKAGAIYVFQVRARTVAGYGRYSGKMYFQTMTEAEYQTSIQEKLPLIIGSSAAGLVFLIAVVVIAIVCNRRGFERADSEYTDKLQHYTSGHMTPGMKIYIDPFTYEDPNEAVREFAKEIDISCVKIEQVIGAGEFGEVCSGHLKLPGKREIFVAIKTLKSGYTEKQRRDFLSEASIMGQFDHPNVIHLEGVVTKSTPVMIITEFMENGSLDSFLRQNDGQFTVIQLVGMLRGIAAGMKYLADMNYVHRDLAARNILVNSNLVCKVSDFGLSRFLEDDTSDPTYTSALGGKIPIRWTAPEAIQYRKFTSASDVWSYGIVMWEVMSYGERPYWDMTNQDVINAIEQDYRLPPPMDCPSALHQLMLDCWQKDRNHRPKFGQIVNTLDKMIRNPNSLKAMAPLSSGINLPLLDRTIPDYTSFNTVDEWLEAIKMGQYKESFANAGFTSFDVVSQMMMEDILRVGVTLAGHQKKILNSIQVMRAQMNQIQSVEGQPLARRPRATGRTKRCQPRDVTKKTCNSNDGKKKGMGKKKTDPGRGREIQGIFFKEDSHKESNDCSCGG
Conditions: at 0.1 µM.

In assay [11] the target is T2, Ephrin type-B receptor 2 (Homo sapiens). Conditions: at 1 µM.
Assay [12] concerns the target T3, Ephrin type-B receptor 3 (Homo sapiens) (UniProt P54753).
T3 sequence (whole entry): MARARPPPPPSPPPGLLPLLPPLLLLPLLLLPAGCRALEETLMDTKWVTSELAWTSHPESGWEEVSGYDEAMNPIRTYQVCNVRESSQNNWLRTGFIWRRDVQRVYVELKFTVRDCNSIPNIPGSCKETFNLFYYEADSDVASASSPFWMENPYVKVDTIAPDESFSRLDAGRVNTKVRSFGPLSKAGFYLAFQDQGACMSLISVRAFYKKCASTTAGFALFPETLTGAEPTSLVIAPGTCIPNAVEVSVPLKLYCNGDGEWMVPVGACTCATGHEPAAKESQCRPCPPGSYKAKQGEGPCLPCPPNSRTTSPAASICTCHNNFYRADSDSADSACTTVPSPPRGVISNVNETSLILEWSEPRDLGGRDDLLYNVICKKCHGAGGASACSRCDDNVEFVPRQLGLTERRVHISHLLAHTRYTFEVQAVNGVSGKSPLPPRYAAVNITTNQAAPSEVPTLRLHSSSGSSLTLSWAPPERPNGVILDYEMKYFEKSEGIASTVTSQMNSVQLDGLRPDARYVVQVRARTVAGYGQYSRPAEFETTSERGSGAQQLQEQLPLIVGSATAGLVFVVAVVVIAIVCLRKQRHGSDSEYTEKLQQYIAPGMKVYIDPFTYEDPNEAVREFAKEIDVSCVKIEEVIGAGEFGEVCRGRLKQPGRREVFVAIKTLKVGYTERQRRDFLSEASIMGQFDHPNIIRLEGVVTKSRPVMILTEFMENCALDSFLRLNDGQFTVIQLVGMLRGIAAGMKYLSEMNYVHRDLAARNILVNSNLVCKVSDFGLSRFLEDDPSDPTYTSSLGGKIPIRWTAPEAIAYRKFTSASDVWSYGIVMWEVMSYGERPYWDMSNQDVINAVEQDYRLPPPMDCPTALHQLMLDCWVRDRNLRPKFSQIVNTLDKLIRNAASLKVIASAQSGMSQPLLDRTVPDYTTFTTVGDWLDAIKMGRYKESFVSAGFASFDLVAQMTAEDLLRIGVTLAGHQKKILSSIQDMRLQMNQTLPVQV
The note with it: at 0.1 µM.

Assay [13] deals with T3, Ephrin type-B receptor 3 (Homo sapiens). The note with it: at 1 µM.
Assay [14] concerns the target T4, Ephrin type-B receptor 4 (Homo sapiens) (UniProt P54760).
T4 sequence (whole entry): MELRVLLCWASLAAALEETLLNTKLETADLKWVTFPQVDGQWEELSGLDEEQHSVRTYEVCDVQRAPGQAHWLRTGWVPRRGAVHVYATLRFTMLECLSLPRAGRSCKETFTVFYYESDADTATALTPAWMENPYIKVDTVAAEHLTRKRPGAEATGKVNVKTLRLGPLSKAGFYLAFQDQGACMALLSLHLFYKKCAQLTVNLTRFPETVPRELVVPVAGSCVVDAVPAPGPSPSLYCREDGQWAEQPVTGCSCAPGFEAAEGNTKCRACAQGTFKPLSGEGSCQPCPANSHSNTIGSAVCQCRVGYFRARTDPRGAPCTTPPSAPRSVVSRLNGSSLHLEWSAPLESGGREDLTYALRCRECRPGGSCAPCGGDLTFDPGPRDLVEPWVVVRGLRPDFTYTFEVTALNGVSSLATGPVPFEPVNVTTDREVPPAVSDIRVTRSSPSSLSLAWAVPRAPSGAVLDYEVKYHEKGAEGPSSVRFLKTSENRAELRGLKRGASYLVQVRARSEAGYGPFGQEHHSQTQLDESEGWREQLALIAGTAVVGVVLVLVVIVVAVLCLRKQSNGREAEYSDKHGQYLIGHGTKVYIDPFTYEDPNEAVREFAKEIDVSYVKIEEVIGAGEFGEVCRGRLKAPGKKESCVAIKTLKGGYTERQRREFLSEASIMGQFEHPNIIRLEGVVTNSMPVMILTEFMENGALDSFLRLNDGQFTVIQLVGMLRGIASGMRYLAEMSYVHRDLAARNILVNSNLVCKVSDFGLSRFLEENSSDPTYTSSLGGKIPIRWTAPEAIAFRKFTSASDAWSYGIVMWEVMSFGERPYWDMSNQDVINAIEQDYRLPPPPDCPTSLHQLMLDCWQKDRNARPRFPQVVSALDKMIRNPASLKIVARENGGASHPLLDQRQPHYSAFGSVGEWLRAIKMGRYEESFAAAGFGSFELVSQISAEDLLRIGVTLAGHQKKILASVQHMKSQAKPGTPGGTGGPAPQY
Conditions: at 0.1 µM.

Assay [15] addresses T4, Ephrin type-B receptor 4 (Homo sapiens). Conditions: at 1 µM.
Assay [16] has as its target Receptor tyrosine-protein kinase erbB-2 (Homo sapiens) (UniProt P04626). Conditions: at 0.1 µM.
The target is the same in assay [17]. Conditions: at 1 µM.
Assay [18] concerns the target Receptor tyrosine-protein kinase erbB-4 (Homo sapiens) (UniProt Q15303). The note with it: at 0.1 µM.
Assay [19] has the same target. The note with it: at 1 µM.
The target in assay [20] is Tyrosine-protein kinase Fer (Homo sapiens) (UniProt P16591). Conditions: at 0.1 µM.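 Also: reported figures are averaged percent inhibition of FER.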

The text below walks through data of ChEMBL document CHEMBL1961873, “Compounds: GSK PKIS; Assays: Nanosyn kinase panel” (2012).

Chain of Ephrin type-A receptor 2 (Homo sapiens) (P29317 whole entry): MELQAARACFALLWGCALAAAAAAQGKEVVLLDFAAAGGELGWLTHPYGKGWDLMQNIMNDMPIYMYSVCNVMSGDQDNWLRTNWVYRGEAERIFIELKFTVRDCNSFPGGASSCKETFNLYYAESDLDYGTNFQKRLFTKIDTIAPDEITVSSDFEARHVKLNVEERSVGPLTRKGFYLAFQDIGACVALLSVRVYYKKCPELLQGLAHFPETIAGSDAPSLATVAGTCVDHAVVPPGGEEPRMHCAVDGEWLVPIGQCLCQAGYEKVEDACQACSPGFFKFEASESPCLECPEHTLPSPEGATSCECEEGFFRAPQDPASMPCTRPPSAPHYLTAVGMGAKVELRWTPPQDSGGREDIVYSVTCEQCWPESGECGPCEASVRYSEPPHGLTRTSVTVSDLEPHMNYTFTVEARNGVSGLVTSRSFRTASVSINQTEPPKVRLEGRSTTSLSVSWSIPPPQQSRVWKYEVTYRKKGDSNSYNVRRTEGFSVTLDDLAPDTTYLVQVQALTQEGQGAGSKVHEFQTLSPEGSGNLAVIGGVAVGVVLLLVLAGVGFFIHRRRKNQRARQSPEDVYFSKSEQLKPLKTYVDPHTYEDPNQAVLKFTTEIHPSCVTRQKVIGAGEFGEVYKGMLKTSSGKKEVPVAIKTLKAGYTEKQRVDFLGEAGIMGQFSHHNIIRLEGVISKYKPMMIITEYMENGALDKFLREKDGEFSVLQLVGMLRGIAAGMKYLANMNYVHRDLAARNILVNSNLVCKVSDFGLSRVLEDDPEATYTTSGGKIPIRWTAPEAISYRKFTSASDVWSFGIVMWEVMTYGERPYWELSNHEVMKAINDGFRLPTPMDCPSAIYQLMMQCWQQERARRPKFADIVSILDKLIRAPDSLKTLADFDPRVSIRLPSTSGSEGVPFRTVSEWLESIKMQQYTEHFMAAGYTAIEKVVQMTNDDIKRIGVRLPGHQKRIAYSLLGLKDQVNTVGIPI
Chain of Ephrin type-A receptor 4 (Homo sapiens) (P54764 whole entry): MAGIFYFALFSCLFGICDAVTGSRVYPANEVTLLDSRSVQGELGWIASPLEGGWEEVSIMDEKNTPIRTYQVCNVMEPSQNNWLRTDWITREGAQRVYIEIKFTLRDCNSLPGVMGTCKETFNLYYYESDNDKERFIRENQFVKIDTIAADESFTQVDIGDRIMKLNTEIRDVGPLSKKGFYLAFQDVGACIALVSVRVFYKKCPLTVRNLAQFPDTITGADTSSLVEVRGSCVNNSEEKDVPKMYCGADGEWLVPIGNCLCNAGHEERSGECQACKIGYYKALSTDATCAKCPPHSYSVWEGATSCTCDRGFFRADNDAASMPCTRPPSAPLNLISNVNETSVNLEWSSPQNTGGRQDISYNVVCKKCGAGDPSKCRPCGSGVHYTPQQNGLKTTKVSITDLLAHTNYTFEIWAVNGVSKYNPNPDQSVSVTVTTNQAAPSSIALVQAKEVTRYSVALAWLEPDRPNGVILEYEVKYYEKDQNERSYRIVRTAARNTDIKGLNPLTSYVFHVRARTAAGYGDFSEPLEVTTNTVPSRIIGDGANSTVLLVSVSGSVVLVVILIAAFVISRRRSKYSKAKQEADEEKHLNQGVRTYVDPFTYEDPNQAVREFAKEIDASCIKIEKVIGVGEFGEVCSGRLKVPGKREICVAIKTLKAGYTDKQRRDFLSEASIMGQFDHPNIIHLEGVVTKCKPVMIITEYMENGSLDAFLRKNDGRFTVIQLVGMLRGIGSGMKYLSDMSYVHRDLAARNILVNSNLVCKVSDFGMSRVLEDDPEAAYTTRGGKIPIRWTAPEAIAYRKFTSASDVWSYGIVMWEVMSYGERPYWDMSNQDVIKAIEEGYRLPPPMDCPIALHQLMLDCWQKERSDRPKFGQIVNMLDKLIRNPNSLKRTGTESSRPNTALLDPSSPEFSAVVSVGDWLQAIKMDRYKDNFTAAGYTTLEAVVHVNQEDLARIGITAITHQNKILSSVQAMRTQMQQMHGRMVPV
Chain of Epidermal growth factor receptor (Homo sapiens), P00533 [T790M] (P00533 whole entry T790M): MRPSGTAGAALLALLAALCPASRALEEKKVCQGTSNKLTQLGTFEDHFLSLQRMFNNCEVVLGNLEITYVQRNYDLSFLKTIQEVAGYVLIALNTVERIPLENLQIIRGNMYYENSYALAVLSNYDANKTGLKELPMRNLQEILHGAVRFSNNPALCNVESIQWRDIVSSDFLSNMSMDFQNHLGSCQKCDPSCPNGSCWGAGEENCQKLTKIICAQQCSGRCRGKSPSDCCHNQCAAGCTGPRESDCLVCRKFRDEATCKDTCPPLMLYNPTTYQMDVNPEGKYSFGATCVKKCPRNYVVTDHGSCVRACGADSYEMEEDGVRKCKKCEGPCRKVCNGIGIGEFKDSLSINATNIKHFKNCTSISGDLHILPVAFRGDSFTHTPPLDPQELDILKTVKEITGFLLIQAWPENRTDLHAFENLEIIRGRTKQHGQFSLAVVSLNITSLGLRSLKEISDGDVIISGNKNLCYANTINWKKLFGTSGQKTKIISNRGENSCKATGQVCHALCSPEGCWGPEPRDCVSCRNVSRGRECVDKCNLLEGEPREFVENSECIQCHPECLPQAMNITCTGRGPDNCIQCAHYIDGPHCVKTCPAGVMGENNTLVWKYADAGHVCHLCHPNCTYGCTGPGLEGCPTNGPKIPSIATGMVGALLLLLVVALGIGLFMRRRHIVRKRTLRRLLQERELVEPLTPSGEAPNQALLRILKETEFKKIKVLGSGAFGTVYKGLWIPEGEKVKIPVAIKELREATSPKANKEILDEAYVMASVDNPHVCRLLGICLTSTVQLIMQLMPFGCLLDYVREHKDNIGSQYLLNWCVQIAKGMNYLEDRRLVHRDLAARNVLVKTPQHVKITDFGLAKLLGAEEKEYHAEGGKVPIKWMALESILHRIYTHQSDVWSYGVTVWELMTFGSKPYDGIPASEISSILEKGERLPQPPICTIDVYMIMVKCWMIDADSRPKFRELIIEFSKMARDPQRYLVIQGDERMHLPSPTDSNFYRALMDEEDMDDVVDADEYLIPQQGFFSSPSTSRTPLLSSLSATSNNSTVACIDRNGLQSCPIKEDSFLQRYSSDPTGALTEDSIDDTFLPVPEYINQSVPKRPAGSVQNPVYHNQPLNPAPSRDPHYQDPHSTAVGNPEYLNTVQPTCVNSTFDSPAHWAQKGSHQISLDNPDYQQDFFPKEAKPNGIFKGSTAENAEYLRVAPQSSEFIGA
Chain of Tyrosine-protein kinase Fer (Homo sapiens) (P16591 whole entry, looked up): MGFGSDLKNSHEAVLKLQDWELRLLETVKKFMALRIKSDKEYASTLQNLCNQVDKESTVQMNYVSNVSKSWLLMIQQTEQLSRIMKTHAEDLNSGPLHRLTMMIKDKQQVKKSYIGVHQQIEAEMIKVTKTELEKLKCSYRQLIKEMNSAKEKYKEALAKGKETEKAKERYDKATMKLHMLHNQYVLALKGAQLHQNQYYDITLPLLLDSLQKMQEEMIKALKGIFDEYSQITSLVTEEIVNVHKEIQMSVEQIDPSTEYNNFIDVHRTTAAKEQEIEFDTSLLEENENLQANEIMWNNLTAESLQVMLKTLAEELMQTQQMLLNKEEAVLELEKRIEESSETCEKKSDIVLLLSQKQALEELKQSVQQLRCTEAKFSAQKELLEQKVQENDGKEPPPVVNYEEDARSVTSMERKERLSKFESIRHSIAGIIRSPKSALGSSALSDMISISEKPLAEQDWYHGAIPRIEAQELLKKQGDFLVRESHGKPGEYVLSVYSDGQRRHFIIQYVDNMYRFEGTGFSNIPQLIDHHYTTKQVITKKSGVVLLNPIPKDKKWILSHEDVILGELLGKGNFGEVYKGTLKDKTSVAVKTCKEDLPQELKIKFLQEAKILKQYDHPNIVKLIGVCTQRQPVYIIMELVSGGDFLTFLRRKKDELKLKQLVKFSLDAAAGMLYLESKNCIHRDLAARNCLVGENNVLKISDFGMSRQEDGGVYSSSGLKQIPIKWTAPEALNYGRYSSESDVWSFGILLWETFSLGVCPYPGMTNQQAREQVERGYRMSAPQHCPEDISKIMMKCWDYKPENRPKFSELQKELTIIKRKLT

A word on the inhibition: it is the drop in the measured response relative to a control, in per cent. Regarding `CN(C)CCOc1ccc(-c2nc(-c3ccncc3)c(-c3ccc4c(c3)CC/C4=N\O)[nH]2)cc1`, the inhibition stood at 2.29% in assay [1]; 2.36% in assay [2]; 6.66% in assay [3]; 1.49% in assay [4]; 0.74% in assay [5]; 2.42% in [6]. In addition, the inhibition amounted to 3.57% in assay [7]; 6.96% in assay [8]; 9.28% in [9]; 5.22% in [10]; 11.7% in [11]; 3.83% in [12]. In addition, the inhibition was 3.2% in [13]; 1.85% in assay [14]; 2.33% in assay [15]; 2.46% in assay [16]; 2.61% in [17]; 10% in assay [18]. Besides, the figures for the inhibition in [19] and in assay [20] were 15% and 1.86%, respectively.
Regarding `CCn1c(-c2nonc2N)nc2c(C#CC(C)(C)O)ncc(OC3CCNCC3)c21`, the inhibition worked out at 1.16% in assay [1]; 1.78% in [2]; 0.14% in assay [3]; 1.52% in [4]; 0.34% in assay [5]; 1.03% in assay [6]. Moreover, the inhibition is 3.69% in assay [7]; 4.06% in assay [8]; 6.59% in assay [9]; -2.87% in assay [10]; 4.11% in [11]; 3.01% in [12]. Moreover, the inhibition was determined as 4.06% in [13]; 1.92% in [14]; 1.63% in assay [15]; 5.64% in assay [16]; 3.93% in [17]; 5.65% in [18]. The results for the inhibition in assay [19] and in assay [20] were 10.3% and -0.68%, respectively.
`N#Cc1c(NC(=O)CN2CCOCC2)sc2c1CCCC2`: the inhibition came out at 4.76% in assay [1]; 2.42% in assay [2]; 4.77% in assay [3]; 1.79% in assay [4]; 1.43% in [5]; 5.54% in [6]. The inhibition stood at 6.42% in assay [7]; 7.58% in [8]; 13.1% in assay [9]; 8.79% in assay [10]; 12.9% in assay [11]; 4.21% in assay [12]. The inhibition in [13] turned out to be 4.07%; in assay [14] it was 2.41%; in assay [15], 0.41%; in assay [16], 2.23%; in assay [17], 4.83%; in assay [18], 7%. Also, the figures for the inhibition in assay [19] and in assay [20] were 5.12% and 8.53%, respectively.
Take `CS(=O)(=O)CCNCc1coc(-c2ccc3ncnc(Nc4ccc(OCc5ccccc5)cc4)c3c2)c1`: the inhibition in assay [1] was 10.3%; in assay [2], -2.4%; in assay [3], 4.59%; in assay [4], 2.56%; in assay [5], 0.15%; in assay [6] it was 7.79%. The inhibition was determined as 5.01% in [7]; 8.01% in assay [8]; 5.86% in [9]; 3.86% in assay [10]; 7.45% in assay [11]; 3.83% in assay [12]. Besides, the inhibition in assay [13] came to 4.34%; in assay [14], 2.88%; in [15], 4.04%; in assay [16], 6.1%; in assay [17], 59%; in assay [18] it was 55.3%. In addition, the inhibition is 94.1% in assay [19] and -0.6% in [20].
